# From PubChem BioAssay
# “And” between values parts separate entries of the source, which are not always exact repeats. Equal values may be shown once. Records with an inconclusive call do not appear. The source made the active and inactive calls.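 The calls were made as follows, unless noted: active = mean z-score across replicates of 1.96 or higher in either the MELAS or the Rieske mutant cell line; inactive = the rest.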
# How the values were obtained:
# [1] = modulation of C. elegans fzo-1 (AID 1259413; call rule not given here;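 also: fzo-1 mutant C. elegans worms in liquid wells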); details: C. elegans fzo-1 modulator screen, mean read-out; stronger effect = higher value
# [2] = EMT-state selective cytotoxicity in co-culture – imaging, PC-3E GFP, TEM4-18 mCherry, primary screen (AID 1345086;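 active = compounds killing one labelled cell type while sparing the other, by normalised counts and ratio limits, not self-fluorescent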;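 as to all read-outs here: cells exposed to compound for 72 h before imaging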;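 as to red/green cell ratio (normalised): normalised mesenchymal count divided by normalised epithelial count so high means epithelial killing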); details: PC-3E GFP / TEM4-18 mCherry co-culture, imaging cell counts, at 1 µM; for red/green cell ratio (normalised): actives lie on both sides, counts scaled to control wells, 1 = unselective
# [3] = viability loss in pontine glioma line – cell-based, SU-DIPG-XVII, MIPE5.0, CellTiter-Glo, qHTS, dose response (AID 1347060; cut-off not given, nearly all actives have AC50 up to about 26 µM;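 as to AC50: cells exposed to compound for 48 hours before viability readout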); details: CellTiter-Glo ATP luminescence
# [4] = viability loss in pontine glioma line – cell-based, SU-DIPG-XIII, MIPE5.0, CellTiter-Glo, qHTS, dose response (AID 1347064; cut-off not given, nearly all actives have AC50 up to about 23 µM;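 as to AC50: cells exposed to compound for 48 hours before the viability read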); details: CellTiter-Glo ATP luminescence
# [5] = viability loss in pontine glioma line – cell-based, SU-DIPG-XXV, MIPE5.0, CellTiter-Glo, qHTS, dose response (AID 1347065; cut-off not given, nearly all actives have AC50 up to about 26 µM;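 also: cells exposed to compound for 48 hours before ATP readout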); details: CellTiter-Glo ATP luminescence
# [6] = growth inhibition of DIPG cells – cell-based, MIPE4.0 library, CellTiter-Glo luminescence, qHTS (AID 1347066; cut-off not given, nearly all actives have AC50 up to about 30 µM;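 also: cells exposed to compound for 48 hours before readout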); details: SU-DIPG-VI viability, CellTiter-Glo ATP luminescence
# [7] = growth inhibition of DIPG cells – cell-based, MIPE5.0 library, qHTS (AID 1347068; cut-off not given, nearly all actives have IC50 up to about 30 µM); details: SU-DIPG-XXV viability
# [8] = viability loss with induced miR-34 in A549 – imaging, A549 dox-inducible miR-34, nuclei and caspase counts, primary screen (AID 1347080;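 active = compounds whose cell count with miR-34 switched on is under 0.7 times the count with it off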); details: A549 miR-34 inducible, Hoechst nuclei count, 48 h
# [9] = viability loss in pontine glioma line – cell-based, SU-DIPG-XIII, MIPE4.0, CellTiter-Glo, qHTS, dose response (AID 1347061; cut-off not given, nearly all actives have AC50 up to about 37 µM;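 also: cells exposed to compound for 48 hours before readout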); details: CellTiter-Glo ATP luminescence
# [10] = viability loss in pontine glioma line – cell-based, JHH-DIPG-1, MIPE4.0, CellTiter-Glo, qHTS, dose response (AID 1347062; cut-off not given, nearly all actives have AC50 up to about 27 µM); details: JHH-DIPG-1 viability, CellTiter-Glo ATP luminescence
# [11] = viability loss in pontine glioma line – cell-based, SU-DIPG-IV, MIPE4.0, CellTiter-Glo, qHTS, dose response (AID 1347063; cut-off not given, nearly all actives have AC50 up to about 30 µM;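 also: compound exposure lasted 48 hours before the viability readout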); details: CellTiter-Glo ATP luminescence
# [12] = MELAS cybrid and Rieske KO viability enhancers – cell-based, MELAS cybrids, Rieske KO mouse fibroblasts, CellTiter-Glo, primary screen (AID 1508586); details: low glucose;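 also: z relative to plate mean and SD of compound and empty wells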
# [13] = JHH-DIPG-1 glioma cell viability, MIPE5.0 library, CellTiter-Glo luminescence, qHTS (AID 1347067; cut-off not given, nearly all actives have AC50 up to about 26 µM;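 also: cells exposed to compound for 48 hours before readout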); details: JHH-DIPG-1 glioma viability, CellTiter-Glo ATP luminescence
# [14] = chitosan synthesis blockers in C. neoformans – flow cytometry, Cibacron Brilliant Red staining (AID 1347148; call rule not given here;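 also: compound exposure lasted three days at 37 degrees C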); details: Cryptococcus neoformans chitosan, stronger effect = lower value; at 10 µM unless noted
# [15] = blockers of cellular phospholipid synthesis – cell-based, LOPAC library, screen 4, primary screen (AID 1347384; call rule not given here); details: animal cells, phospholipid biosynthesis inhibition screen; at 10 µM
# [16] = tested on: Aerobactin synthetase IucA (Klebsiella pneumoniae); assay: inhibition of K. pneumoniae IucA enzyme – biochemical, Tocris library, absorbance (AID 1345561; call rule not given here;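 also: 100% = enzyme without compound and 0% = no enzyme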); details: purified IucA enzyme assay, absorbance (OD) read-out; stronger effect = lower value;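 tested at 8 µM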
# [17] = measured here: epithelial PC-3E GFP cell survival
# [18] = measured here: mesenchymal TEM4-18 mCherry cell survival
# [19] = stronger effect = lower value, cell number ratio, induced over uninduced
# [20] = measured here: relative caspase fold change +Dox/-Dox
# [21] = measured here: total cells with miR-34 induction, stronger effect = lower value
# [22] = measured here: total cells without miR-34 induction
# [23] = MELAS cybrid survival, CellTiter-Glo 48 h, stronger effect = higher value
# [24] = Rieske KO mouse fibroblast survival, CellTiter-Glo 72 h
smiles,measurement,setting,value
CCN(CC)CCOc1ccc(/C(=C(\Cl)c2ccccc2)c2ccccc2)cc1,mean signal,[1],199 (inactive)
same,red/green cell ratio (normalised),[2],1.05 (inactive)
same,normalised cell number,[2]; [17],1.43
same,normalised cell number,[2]; [18],1.5
same,AC50,[3],8.33 µM (active)
same,AC50,[4],11.8 µM (active)
same,AC50,[5],13.2 µM (active)
same,outcome,[6],inactive
same,outcome,[7],inactive
same,fold change,[8]; [19],0.868 (inactive)
same,fold change,[8]; [20],0.906
same,cell count,[8]; [21],10700
same,cell count,[8]; [22],12300
Cc1ncc([N+](=O)[O-])n1CCO,mean signal,[1],239 (inactive)
same,red/green cell ratio (normalised),[2],1.23 (inactive)
same,normalised cell number,[2]; [17],0.93
same,normalised cell number,[2]; [18],1.13
same,outcome,[9],inactive
same,outcome,[10],inactive
same,outcome,[11],inactive
same,outcome,[6],inactive
same,z-score,[12]; [23],-0.252 (inactive) and -0.693 (inactive) and 0.0516 (inactive)
same,z-score,[12]; [24],0.34 and -0.0287 and -0.879
Cc1[nH]c(=O)c(C#N)cc1-c1ccncc1,mean signal,[1],234 (inactive)
same,red/green cell ratio (normalised),[2],1.2 (inactive)
same,normalised cell number,[2]; [17],1.05
same,normalised cell number,[2]; [18],1.26
same,outcome,[3],inactive
same,outcome,[5],inactive
same,outcome,[13],inactive
same,outcome,[7],inactive
same,fold fluorescence,[14],6.33 [at 236.7 µM] (inactive)
same,outcome,[15],inactive
same,z-score,[12]; [23],-0.327 (inactive) and 0.548 (inactive) and 0.108 (inactive)
same,z-score,[12]; [24],0.87 and -0.397 and -0.212
CCc1nn(CCCN2CCN(c3cccc(Cl)c3)CC2)c(=O)n1CCOc1ccccc1,mean signal,[1],239 (inactive)
same,red/green cell ratio (normalised),[2],1.11 (inactive)
same,normalised cell number,[2]; [17],0.96
same,normalised cell number,[2]; [18],1.06
same,remaining activity,[16],104% (inactive)
same,z-score,[12]; [23],-0.135 (inactive) and 0.202 (inactive)
same,z-score,[12]; [24],-0.202 and -0.42
CCN1CCN(c2cc3c(cc2F)c(=O)c(C(=O)O)cn3C2CC2)CC1,mean signal,[1],280 (inactive)
same,red/green cell ratio (normalised),[2],1.09 (inactive)
same,normalised cell number,[2]; [17],1.12
same,normalised cell number,[2]; [18],1.23
same,fold change,[8]; [19],0.982 (inactive) and 0.836 (inactive) and 0.884 (inactive)
same,fold change,[8]; [20],1.31 and 5.17 and 1.41
same,cell count,[8]; [21],8550 and 10100 and 9090
same,cell count,[8]; [22],8710 and 12100 and 10300
same,z-score,[12]; [23],-0.903 (inactive) and 0.356 (inactive)
same,z-score,[12]; [24],-0.808 and -0.546
Clc1ccc2nsnc2c1NC1=NCCN1,mean signal,[1],249 (inactive)
same,remaining activity,[16],113% (inactive)
same,outcome,[3],inactive
same,outcome,[9],inactive
same,outcome,[4],inactive
same,outcome,[5],inactive
same,outcome,[6],inactive
same,outcome,[13],inactive
same,outcome,[7],inactive
same,outcome,[15],inactive
same,z-score,[12]; [23],-0.43 (inactive) and 0.0544 (inactive) and -0.148 (inactive)
same,z-score,[12]; [24],0.606 and 0.144 and -1.3
CNCCCCOc1ccccc1Cc1ccccc1,mean signal,[1],234 (inactive)
same,remaining activity,[16],120% (inactive)
same,fold change,[8]; [19],0.954 (inactive) and 0.995 (inactive)
same,fold change,[8]; [20],1.55 and 0.924
same,cell count,[8]; [21],7470 and 8010
same,cell count,[8]; [22],7840 and 8050
NC1CCN(c2cccc(Cl)n2)CC1,mean signal,[1],216 (inactive)
same,remaining activity,[16],113% (inactive)
same,fold change,[8]; [19],0.969 (inactive) and 0.942 (inactive)
same,fold change,[8]; [20],1.72 and 1.85
same,cell count,[8]; [21],9480 and 9570
same,cell count,[8]; [22],9780 and 10200
CC(=O)OCC(=O)NCCCOc1cccc(CN2CCCCC2)c1,mean signal,[1],244 (inactive)
same,red/green cell ratio (normalised),[2],1.02 (inactive)
same,normalised cell number,[2]; [17],0.98
same,normalised cell number,[2]; [18],1
same,z-score,[12]; [23],-0.52 (inactive) and 0.36 (inactive) and 0.133 (inactive)
same,z-score,[12]; [24],-0.102 and 0.209 and -1.07
Cc1ncc([N+](=O)[O-])n1CC(O)CCl (configuration not stated),mean signal,[1],246 (inactive)
same,red/green cell ratio (normalised),[2],1.07 (inactive)
same,normalised cell number,[2]; [17],1.1
same,normalised cell number,[2]; [18],1.18
same,z-score,[12]; [23],-0.127 (inactive) and -0.079 (inactive)
same,z-score,[12]; [24],-0.152 and -0.097
Oc1c(Cl)cc(Cl)c(Cl)c1Cc1c(O)c(Cl)cc(Cl)c1Cl,mean signal,[1],211 (inactive)
same,red/green cell ratio (normalised),[2],0.64 (inactive)
same,normalised cell number,[2]; [17],0.83
same,normalised cell number,[2]; [18],0.53
same,fold change,[8]; [19],1.05 (inactive) and 0.85 (inactive)
same,fold change,[8]; [20],2.17 and 2.72
same,cell count,[8]; [21],2100 and 2440
same,cell count,[8]; [22],2010 and 2860
same,z-score,[12]; [23],-0.483 (inactive)
same,z-score,[12]; [24],0.0864
CN1CCN(C2=Nc3ccccc3Oc3ccc(Cl)cc32)CC1,mean signal,[1],262 (inactive)
same,red/green cell ratio (normalised),[2],0.99 (inactive)
same,normalised cell number,[2]; [17],1.1
same,normalised cell number,[2]; [18],1.09
same,outcome,[15],inactive
same,z-score,[12]; [23],-0.155 (inactive) and 0.0915 (inactive)
same,z-score,[12]; [24],-0.224 and 0.0483
Nc1nc2c(ncn2CCC(CO)CO)c(=O)[nH]1,mean signal,[1],282 (inactive)
same,red/green cell ratio (normalised),[2],1 (inactive)
same,normalised cell number,[2]; [17],0.96
same,normalised cell number,[2]; [18],0.96
same,fold change,[8]; [19],0.945 (inactive) and 0.956 (inactive) and 0.874 (inactive)
same,fold change,[8]; [20],1.67 and 0.466 and 0.841
same,cell count,[8]; [21],10200 and 9130 and 9970
same,cell count,[8]; [22],10800 and 9540 and 11400
same,z-score,[12]; [23],-0.249 (inactive) and -1.06 (inactive) and -0.78 (inactive)
same,z-score,[12]; [24],-0.179 and 0.138 and 0.0729
NC(=O)OCC(COC(N)=O)c1ccccc1,mean signal,[1],234 (inactive)
same,remaining activity,[16],104% (inactive)
same,outcome,[3],inactive
same,outcome,[9],inactive
same,outcome,[10],inactive
same,outcome,[5],inactive
same,outcome,[6],inactive
same,outcome,[13],inactive
same,outcome,[7],inactive
same,outcome,[15],inactive
same,z-score,[12]; [23],0.426 (inactive) and -0.303 (inactive)
same,z-score,[12]; [24],0.386 and -0.256
CC(Oc1c(Cl)cccc1Cl)C1=NCCN1 (configuration not stated),mean signal,[1],295 (inactive)
same,red/green cell ratio (normalised),[2],1.37 (inactive)
same,normalised cell number,[2]; [17],0.85
same,normalised cell number,[2]; [18],1.17
same,fold change,[8]; [19],0.89 (inactive) and 0.878 (inactive) and 0.898 (inactive)
same,fold change,[8]; [20],0.839 and 1.76 and 1.47
same,cell count,[8]; [21],9080 and 9420 and 9240
same,cell count,[8]; [22],10200 and 10700 and 10300
same,z-score,[12]; [23],-0.146 (inactive) and 0.131 (inactive)
same,z-score,[12]; [24],-0.104 and -1.04
COc1cc2c(cc1OC)C(=O)C(CC1CCN(Cc3ccccc3)CC1)C2 (configuration not stated),mean signal,[1],214 (inactive)
same,red/green cell ratio (normalised),[2],1.04 (inactive)
same,normalised cell number,[2]; [17],1.04
same,normalised cell number,[2]; [18],1.09
same,fold change,[8]; [19],0.863 (inactive) and 0.884 (inactive)
same,fold change,[8]; [20],1.25 and 2.01
same,cell count,[8]; [21],8000 and 11200
same,cell count,[8]; [22],9270 and 12700
same,z-score,[12]; [23],1.84 (inactive)
same,z-score,[12]; [24],0.641
CCOC(=O)OC(C)OC1=C(C(=O)Nc2ccccn2)N(C)S(=O)(=O)c2ccccc21 (configuration not stated),mean signal,[1],259 (inactive)
same,red/green cell ratio (normalised),[2],1.19 (inactive)
same,normalised cell number,[2]; [17],0.84
same,normalised cell number,[2]; [18],1
same,fold change,[8]; [19],0.948 (inactive) and 0.916 (inactive) and 0.845 (inactive)
same,fold change,[8]; [20],1.05 and 0.416 and 1.29
same,cell count,[8]; [21],9250 and 8630 and 9370
same,cell count,[8]; [22],9750 and 9420 and 11100
same,z-score,[12]; [23],-0.123 (inactive) and 0.743 (inactive) and 0.745 (inactive)
same,z-score,[12]; [24],-0.115 and 1.2 and 1.74
